This is a sample that favours compounds with a hit; in the whole collection about 1.7% have one here.
CCHF vOTU inh: blocks the CCHF virus ovarian tumor domain protease; CCHFV vOTU protease, Pep-AMC fluorescence; inhibition, % at 11.5 µM; 0.55% of 370,000 active; in the data active = inhibition above about 30%; note: 0% = vehicle wells with enzyme and 100% = no enzyme wells
Mtb betalactam: beta-lactam sensitization of Mtb H37Rv. inhibition, % at 25 µM. M. tuberculosis H37Rv growth with meropenem, percent inhibition. 0.27% of 330,000 active. AID 434955; call rule not given here;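 note: growth measured after seven days incubation then overnight dye step; 0% = bacteria only wells and 100% = bacteria with antibiotic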
RecA intein inh: blocks M. tuberculosis RecA intein splicing | cell-free RecA intein splicing, fluorescence | P9WHJ3 | 0.75% of 290,000 active | inhibition, % (test concentration not listed); in the data active = inhibition above about 30%;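 note: 0% = vehicle wells and 100% = reference inhibitor control wells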
PfHsp40 rescue: compounds rescuing yeast from Plasmodium falciparum HSP40 toxicity; S. cerevisiae expressing PfHsp40, growth rescue, ATP luminescence; growth rescue, % at 12.5 µM; 0.68% of 340,000 active; AID 504582; in the data active = growth rescue above about 28%, passing the limit was not always enough;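 note: yeast W303a lacking pdr1 and pdr3 grown in galactose medium; growth measured after three days at 30 °C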
Mtb hypoxia rep: reduces hypoxia-regulated biosensor signal in M. tuberculosis. M. tuberculosis hypoxia-regulated fluorescent reporter, fluorescence. fluorescence inhibition, % (no concentration beside the values). 0.1% of 300,000 active. AID 1159583; in the data active = fluorescence inhibition mostly above about 23%, no sharp cut-off; inactive = mostly below about 17%
The depositor's hits bear a star.

Screening CSC1=NSC2=NC(=O)C(=Cc3coc4ccc(O)cc4c3=O)C(=N)N12 returned Mtb hypoxia rep 10.1.
For COCc1[nH]nc2c1C(c1ccccc1OC)C(C#N)=C(N)O2 (stereo unspecified) the results were CCHF vOTU inh -2.2, Mtb betalactam 0.4, RecA intein inh 61.7* and PfHsp40 rescue 0.4.
For CC/C(=N\Nc1ccc([N+](=O)[O-])cc1)c1ccccc1 the results were Mtb betalactam 94.4, RecA intein inh -3.6 and PfHsp40 rescue 429.9*.
`CC(CCc1ccccc1)NC(=O)C=Cc1ccc(Cl)cc1` (stereo unspecified) gave Mtb hypoxia rep 3.9.
Screening COC(=O)[C@]1(CC(C)C)NC(c2ccc(-c3ccccc3)cc2)C2C(=O)N(C)C(=O)C21 (stereo partly specified) returned Mtb hypoxia rep 4.7.
Screening Cc1ccc(O)c(N=Cc2cc(Cc3ccccc3)cc([N+](=O)[O-])c2O)c1 returned CCHF vOTU inh 23.4, PfHsp40 rescue 124.0* and Mtb hypoxia rep 5.4.
Screening CC(=NS(=O)(=O)c1ccc(C)cc1)N1CCN(S(=O)(=O)c2ccccc2)C1C(C)C (stereo unspecified) returned Mtb hypoxia rep -1.5.
`CCn1c(SCC(=O)N2CCCc3ccccc32)nnc1-c1ccco1` gave CCHF vOTU inh 2.8, Mtb betalactam -1.3, RecA intein inh -0.5, PfHsp40 rescue 48.4* and Mtb hypoxia rep 19.0.
COc1ccccc1Oc1ccc(NC=CC(=O)C(C)(C)C)cc1 was read as Mtb hypoxia rep -1.3.
Cc1nc2cc(C)c(C)cc2s1 was read as CCHF vOTU inh -4.4, Mtb betalactam -6.4, RecA intein inh -1.3, PfHsp40 rescue 1.1 and Mtb hypoxia rep 2.9.
`COC(=S)NC(=NS(=O)(=O)c1ccc(Cl)cc1)c1ccccc1` gave Mtb hypoxia rep 8.0.
For COC(=O)c1ccc(N2C(=O)CC(N(C)CCc3ccc(OC)c(OC)c3)C2=O)cc1 (stereo unspecified) the results were CCHF vOTU inh -4.0, Mtb betalactam -18.9, RecA intein inh 0.3, PfHsp40 rescue 450.7* and Mtb hypoxia rep 24.1.
Screening O=C1CS/C(=C\[N+](=O)[O-])N1c1ccc(OC(F)(F)F)cc1 returned CCHF vOTU inh 7.8, Mtb betalactam -16.7, RecA intein inh 35.7*, PfHsp40 rescue -0.6 and Mtb hypoxia rep 10.2.
For COc1ccc(C2CC(=O)C=C(c3c(C)cc(C)cc3C)C2)cc1 (stereo unspecified) the results were Mtb hypoxia rep 2.2.
For CCOC(=O)c1sc2nc3c(SCCC#N)cc(C(=O)c4cc(F)ccc4O)cn3c(=O)c2c1C the results were CCHF vOTU inh 2.9, Mtb betalactam 16.9, RecA intein inh -5.3, PfHsp40 rescue 0.1 and Mtb hypoxia rep 3.0.
For Oc1ccc(-c2nc(-c3ccc(F)cc3)c(-c3ccncc3)[nH]2)cc1 the results were CCHF vOTU inh 6.5, Mtb betalactam 0.4, PfHsp40 rescue -1.1 and Mtb hypoxia rep 0.0.
Screening CCOC(=O)c1c(SC)[nH]c2c(Cl)cccc2c1=O returned CCHF vOTU inh -4.7, Mtb betalactam -1.0, RecA intein inh 0.8, PfHsp40 rescue 92.5* and Mtb hypoxia rep -7.2.
`Cn1cc(C(=O)OCC(=O)NC2(C#N)CCCC2)c2ccccc21` gave CCHF vOTU inh -0.7, Mtb betalactam -4.1, PfHsp40 rescue 65.7* and Mtb hypoxia rep 12.3.
Cc1ccc(C=NNc2cn[nH]c(=O)c2Cl)cc1 was read as Mtb hypoxia rep 3.3.
Screening O=C(N/N=C/c1cc(Br)ccc1O)c1ccccc1Cl returned CCHF vOTU inh -0.1, Mtb betalactam 95.8, RecA intein inh 9.3 and PfHsp40 rescue 465.8*.
Screening Cc1noc(C)c1CSCC(=O)Oc1ccc(N(C)S(=O)(=O)c2ccccc2)cc1 returned CCHF vOTU inh 5.5, Mtb betalactam -6.5, RecA intein inh 38.1*, PfHsp40 rescue -1.2 and Mtb hypoxia rep -5.2.
`Cc1c(Cl)cccc1NC(=S)NCCC(c1ccccc1)c1ccccc1` gave CCHF vOTU inh 4.6, Mtb betalactam -2.6, RecA intein inh 15.4 and PfHsp40 rescue 54.4*.
For CCC(Oc1ccccc1)C(=O)Nc1nnc(C)s1 (stereo unspecified) the results were CCHF vOTU inh -7.8, Mtb betalactam -2.4, RecA intein inh -1.7, PfHsp40 rescue -1.7 and Mtb hypoxia rep 1.2.

Screening data (PubChem)
